Screens from PubChem.
The sample as a whole holds a higher share of hits than the screen did.
HT1080 IDH1KD tx: qHTS for induction of synthetic lethality in tumor cells producing 2HG: qHTS for the HT-1080-IDH1KD cell line. 2% of 360,000 active. HT-1080 IDH1 knockdown viability, ATP luminescence, 48 h. Potency, µM (titrated, usually from 46.1 µM), for inactives: top-dose activity, negative = toxicity, actives largely listed as cytotoxic;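 also: potency is read from the fitted curve at half-maximal effect; 0% = DMSO wells and -100% = cell-free medium wells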
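IDH1KD HT-1080 cells, 750/well, RPMI + 5% FBS; compound pinned after 2 h settling; 48 h, 37 °C; CellTiter-Glo luminescence; % activity normalised to DMSO and no-cell wells; curves fitted, classed by r2 and efficacy.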
12-LOX inh: Primary qHTS assay for inhibitors of human arachidonate 12S-lipoxygenase (ALOX12): Round 2 | Polyunsaturated fatty acid lipoxygenase ALOX12 (Homo sapiens), P18054 | purified 12hLO, xylenol orange hydroperoxide absorbance | Potency, µM (series often up to 108 µM), inactives show at the top dose activity change, negative = inhibition, most hits filed as inhibitors | 1.1% of 580,000 active; also: potency is read from the fitted curve at half-maximal effect
Target sequence (P18054 whole entry, looked up): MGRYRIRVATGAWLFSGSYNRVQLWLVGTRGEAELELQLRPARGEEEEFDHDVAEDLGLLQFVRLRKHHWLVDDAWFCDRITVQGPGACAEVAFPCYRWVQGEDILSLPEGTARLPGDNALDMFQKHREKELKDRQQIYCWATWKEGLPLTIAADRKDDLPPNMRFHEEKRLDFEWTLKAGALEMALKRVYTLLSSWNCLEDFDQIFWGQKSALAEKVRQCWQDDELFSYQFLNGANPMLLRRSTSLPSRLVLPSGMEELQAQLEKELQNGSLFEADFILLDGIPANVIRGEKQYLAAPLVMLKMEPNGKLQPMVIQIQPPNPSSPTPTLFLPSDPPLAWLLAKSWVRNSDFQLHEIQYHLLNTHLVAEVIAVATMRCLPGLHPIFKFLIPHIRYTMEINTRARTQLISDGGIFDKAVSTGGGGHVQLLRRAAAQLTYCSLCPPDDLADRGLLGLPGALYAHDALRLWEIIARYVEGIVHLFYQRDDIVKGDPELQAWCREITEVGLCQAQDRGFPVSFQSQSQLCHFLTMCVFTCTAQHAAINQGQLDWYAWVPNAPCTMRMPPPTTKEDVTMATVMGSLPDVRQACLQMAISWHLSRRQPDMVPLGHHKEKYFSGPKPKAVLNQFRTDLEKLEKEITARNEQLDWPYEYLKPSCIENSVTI
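Purified human 12hLO (150 nM final) in 25 mM Hepes, 0.01% Triton X-100, pH 7.0 was preincubated 15 min at room temperature with compound. Then 40 uM arachidonic acid was added, 30 min. Hydroperoxide was read by Fe-XO absorbance ratio 573/405 nm.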
HT1080NT lethal: qHTS for induction of synthetic lethality in tumor cells producing 2HG: qHTS for the HT-1080-NT fibrosarcoma cell line | HT-1080-NT fibrosarcoma viability, CellTiter-Glo ATP luminescence, 48 h | Potency, µM (doses to about 46.1 µM), inactives show at the top dose activity, negative = less viability, actives largely listed as cytotoxic | 1.6% of 360,000 active;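 also: NT is the 2HG producing partner of a matched IDH1 knockdown line; potency is read from the fitted curve at half-maximal effect; 0% = DMSO-treated cells and -100% = media-only wells without cells; nearly all actives have a fitted effect of over 55% in size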
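Viability by CellTiter-Glo luminescence after 48 h compound exposure at 37C of HT-1080-NT cells (750/well, RPMI, 5% FBS). % activity scaled between DMSO wells and medium-only wells, then curve-fitted and categorized by curve class.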
DT40 TDP1 no CPT: qHTS for Inhibitors of human tyrosyl-DNA phosphodiesterase 1 (TDP1): qHTS in cells in absence of CPT | DT40 Tdp1-/- hTDP1 cells, no CPT, ATP luminescence, 48 h | Potency, µM (top dose mostly 46.2 µM), inactives show at the top dose activity change, negative = growth inhibition, most hits filed as inhibitors | 15% of 420,000 active | AID 686978, 2013; also: potency is read from the fitted curve at half-maximal effect; nearly all actives have a fitted effect of over 55% in size
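Seeded 400 DT40-hTDP1 cells/well (vehicle DMSO, no 20 nM CPT); pinned compounds; ≥48 hr at 37 °C; CellTiter-Glo luminescence as viability measure.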
DT40 TDP1 CPT: qHTS for Inhibitors of human tyrosyl-DNA phosphodiesterase 1 (TDP1): qHTS in cells in presence of CPT. Potency, µM (series often up to 46.2 µM), for inactives: top-dose activity change, negative = growth inhibition, actives largely listed as inhibitors. 12% of 420,000 active. AID 686979, 2013. chicken DT40 Tdp1-/-;hTDP1 cells + 20 nM CPT, ATP luminescence, 48 h; also: potency is read from the fitted curve at half-maximal effect; nearly all actives have a fitted effect of over 55% in size
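Chicken DT40 Tdp1-/- cells stably complemented with human TDP1 were seeded at 400 cells/well in medium containing 20 nM camptothecin, exposed to pin-transferred compounds, and grown at 37 °C for at least 48 hr. Viability was read as ATP luminescence.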
IL-1B inflam inh: qHTS for Inhibitors of Inflammasome Signaling: IL-1-beta AlphaLISA Primary Screen | THP-1 LPS/ATP IL-1B secretion, AlphaLISA, 16 h; active compounds read low | activity change, % at 57.5 µM | 4.7% of 360,000 active; in the data active = activity change below about -50%; inconclusive = mostly about -30% to -49%
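THP-1 cells pretreated 1 hr with compounds (up to 57.5 uM final), then stimulated with LPS (250 ng/mL final) plus ATP (1.25 mM final); secreted IL-1B measured by AlphaLISA after 16 hr, decreased signal indicating inhibition.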
Starred values were filed as active, the others as inactive; ? = inconclusive; nt = no result shown; [ ] = remark or other dose. Unless noted, calls follow the shape of the dose curve; as a rule, active = well fitted curve in the direction sought with a large enough effect; inconclusive = small, poorly fitted or top-dose-only effect, or another doubt; inactive = no such curve, though single readings can be large; an effect the other way counts as inactive or inconclusive. Unless noted, % is scaled to controls: 0 for no effect and ±100 for the full control effect.

SMILES	HT1080 IDH1KD tx	12-LOX inh	HT1080NT lethal	DT40 TDP1 no CPT	DT40 TDP1 CPT	IL-1B inflam inh
COCCn1c(SCC(=O)N(C)CCOc2ccc(Cl)cc2)nnc1-c1ccccc1	nt	-6%	nt	nt	nt	nt
O=C(CSc1nc2ccccc2o1)Nc1nc(-c2ccc(Cl)cc2)cs1	nt	-22%	nt	nt	nt	nt
COc1ccc(C2=NOC(Cn3nc(-c4ccccc4)cc3C(=O)NCc3cccs3)C2)cc1 (stereo unspecified)	-2%	14%	-4%	9.2µM*	?	-1
N#CC(c1cccc([N+](=O)[O-])c1)C(CC(=O)c1ccccc1)c1ccccc1 (stereo unspecified)	-25%	12%	-12%	23µM*	18µM*	-6
CCOC(=O)[C@]12CCCC=C1N(CCc1ccc(OC)c(OC)c1)C(=O)[C@H](CC(=O)N1CCN(C(=O)C3CC3)CC1)C2	17%	8%	9%	-14%	-10%	19
c1ccc(-c2nc3ccccn3c2-c2ccccc2)cc1	-28%	-10%	-17%	12µM*	?	0
Cc1nn(-c2ccccc2)nc1C(=O)Oc1cc(C(F)(F)F)nn1-c1ccccc1	0%	?	0%	-8%	-4%	-4
O=C(Nc1cccc(-c2nnc3n2CCCC3)c1)c1ccc[nH]c1=O	nt	35%	nt	nt	nt	nt
CCCOc1ccc(F)cc1-c1cc(C(=O)Nc2ccc(OC)nc2)[nH]n1	-2%	nt	14%	18µM*	?	?
O=C(Nc1nc2ccccc2s1)C1CCN(C(=O)c2ccco2)CC1	-2%	?	?	15µM*	?	?
CCc1ccc(NC(=O)N(Cc2c[nH]c3ccccc23)C2CCCCC2)cc1	nt	-7%	nt	6.5µM*	7.3µM*	nt
CN(C)/C=C/C(=O)c1ccc(Cl)cc1	-24%	16µM*	0%	-7%	-9%	-19
CCc1c(C)c2ccc(O)c(CN3CCN(c4ccc(F)cc4)CC3)c2oc1=O	nt	-11%	nt	?	21µM*	nt
CCCN1CCN(C(=O)Cn2nc(C)c3sc(-c4ccccc4)nc3c2=O)CC1	nt	39%	nt	nt	nt	nt
Nc1[nH]c(C(=O)c2ccccc2)c(-c2cccc(C(F)(F)F)c2)c1C(=O)c1c[nH]c2ccccc12	nt	-12%	nt	nt	nt	nt
CCOC(=O)CSc1nc2c(cc1C#N)CCCC2	nt	-7%	nt	nt	nt	nt
CCCCN(C)c1nc(-c2ccco2)c2c(c1C#N)CC(C)(C)OC2	-22%	40µM*	?	?	?	-67*
Cc1[nH]ncc1CNC(=O)C1CCCN(Cc2ccncc2)CCC(=O)NCC1 (stereo unspecified)	nt	103%	nt	nt	nt	nt
CCOc1ccccc1OCC(=O)OC(C)C(N)=O (stereo unspecified)	nt	-23%	nt	nt	nt	nt
CCc1cc2c(CSc3nc(C)cc(C)c3C#N)cc(=O)oc2cc1O	nt	-22%	nt	nt	nt	nt
CC(C)N1C[C@H](O)C[C@H]1c1nc(-c2ccc(F)cc2)no1	nt	8%[176 µM]	nt	nt	nt	nt
NC1=NC[C@H](Cc2ccc(O)cc2)N1CC1CCCCC1	-4%	-18%	-2%	15µM*	?	-4
N#Cc1ccccc1Sc1ccccc1C(=O)NCC(c1ccco1)N1CCCC1 (stereo unspecified)	-13%	?	-9%	?	23µM*	-13
COc1ccc(CCC(C)NC2CCCCCCC2)cc1 (stereo unspecified)	?	24%	?	?	?	-73*
COc1cc[n+]([O-])cc1[N+](=O)[O-]	20%	19%	18%	2.3µM*	?	-19
SMILES	HT1080 IDH1KD tx	12-LOX inh	HT1080NT lethal	DT40 TDP1 no CPT	DT40 TDP1 CPT	IL-1B inflam inh
CC(C)C(OC(=O)C1=Cc2ccccc2OC1)C(=O)NCC1CCCO1 (stereo unspecified)	3%	?	-5%	?	-20%	16
CSc1ccc(CN(C)C(=O)c2cccc(S(=O)(=O)N3CCN(Cc4ccccc4)CC3)c2)cc1	-18%	6%	?	13µM*	16µM*	-72*
CCCCNc1cc(C)nc(NCc2ccccc2)n1	23µM*	nt	26µM*	5.8µM*	9.2µM*	-98*
COc1ccc(/C=C/c2onc(C)c2S(=O)(=O)N2CCC(C(=O)N3CCC(C)CC3)CC2)cc1	-25%	-28%	-26%	16µM*	16µM*	?
Cc1cc(C(=O)N/N=C/c2ccc3c(c2)OCO3)c(C)o1	?	-1%	-25%	?	-10%	-1
O=C1Nc2ccccc2/C1=N\N=C\C1=C(N2CCOCC2)C(=C\c2ccccc2)/CC1	nt	-9%	nt	nt	nt	nt
O=C(N=C1N=C2C=CC=CN2Cc2ccccc21)c1ccc(S(=O)(=O)N2CCOCC2)cc1	-5%	6%	5%	?	7%	30
CCN(CC(=O)Nc1ccccc1C(F)(F)F)C(=O)c1ccccc1Cc1ccccc1	-11%	0%	-6%	21µM*	?	-26
O=C(CCc1ncc(-c2ccccc2)o1)N1CCCN(Cc2ccc(F)cc2)CC1	nt	8%	nt	nt	nt	nt
N=C(N)SCCN	-1%	1%	12%	15µM*	23µM*	21
